# From PubChem BioAssay
# This excerpt belongs to a sample that is enriched for hits.
# Mac1 fbg inh: inhibitors of human CD11b/CD18 binding to fibrinogen | P05107+P11215 | K562 CD11b/CD18 adhesion to fibrinogen, ATPlite luminescence; Mn2+ added to activate the integrin | inhibition, % at 10 µM | hit rate 0.54% among 93,000;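 active = primary inhibition of 50% or more at 10 µM, then 40% or more on retest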
# Target sequence (P05107 whole entry, looked up, other chains not shown): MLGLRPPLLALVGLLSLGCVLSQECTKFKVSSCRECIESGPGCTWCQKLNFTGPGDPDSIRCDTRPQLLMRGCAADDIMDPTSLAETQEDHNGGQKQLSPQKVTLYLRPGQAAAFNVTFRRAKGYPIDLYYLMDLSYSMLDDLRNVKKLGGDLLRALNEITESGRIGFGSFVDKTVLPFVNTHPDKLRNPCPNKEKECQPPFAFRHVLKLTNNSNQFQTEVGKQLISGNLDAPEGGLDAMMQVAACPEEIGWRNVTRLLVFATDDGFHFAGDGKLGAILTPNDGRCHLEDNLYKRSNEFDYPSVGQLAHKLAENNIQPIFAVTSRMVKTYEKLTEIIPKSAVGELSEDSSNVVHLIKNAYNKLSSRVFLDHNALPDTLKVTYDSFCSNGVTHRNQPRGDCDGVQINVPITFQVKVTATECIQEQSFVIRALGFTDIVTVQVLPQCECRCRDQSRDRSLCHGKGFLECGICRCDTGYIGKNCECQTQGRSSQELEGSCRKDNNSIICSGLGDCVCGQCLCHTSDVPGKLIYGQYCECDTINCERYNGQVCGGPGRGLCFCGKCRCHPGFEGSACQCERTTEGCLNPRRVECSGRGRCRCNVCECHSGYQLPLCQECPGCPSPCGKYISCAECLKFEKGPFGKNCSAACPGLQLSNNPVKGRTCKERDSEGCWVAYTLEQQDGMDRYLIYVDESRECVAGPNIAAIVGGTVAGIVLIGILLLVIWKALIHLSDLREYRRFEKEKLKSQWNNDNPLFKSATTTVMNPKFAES
# CD11b adhes enh: increases human CD11b/CD18 adhesion to fibrinogen. hit rate 0.07% among 93,000. activation, % at 10 µM. P05107+P11215. K562 CD11b/CD18 adhesion to fibrinogen, ATPlite luminescence;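 active = 10 µM primary screen giving 50% or more activity, confirmed by 40% or more on retest at that dose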
# D1 allo mod: D1 dopamine receptor (human) allosteric modulation; P21728; AID 641; HEK293 D1, CRE-luciferase, dopamine EC30 potentiation; actives deviate in either direction; B-score at 10 µM; hit rate 5.9% among 58,000;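 active = luminescence count or its row- and column-corrected plate score outside the 99.7% band of the plate's sample wells, on either side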
# FAK blocker: blocks human focal adhesion kinase activity; Q05397; hit rate 0.84% among 97,000; biochemical FAK kinase activity assay; inhibition, %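 (tested at 7 µM)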; AID 727; in the data active = inhibition above about 19%;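 note: 0% = DMSO and 100% = reference compound high control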
# PTK2B oligo ant: blocks oligomerization of human Pyk2 in cells. Q293 cells, Pyk2 FERM NanoBiT luminescence; active compounds read low. z-score (the deposit names both 25 µM and 10 µM). hit rate 0.83% among 99,000;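 active = Z-score of -3 or lower, scaled per plate to the spread of control and sample wells; inactive = z-score above -3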;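 note: negative z-score means lost luminescence so less FERM oligomerization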
# hDAT+cocaine: human DAT dopamine uptake with cocaine, either direction; LLC-PK1 hDAT cells, [14C]-dopamine uptake with cocaine IC80; actives deviate in either direction; B-score at 10 µM; hit rate 1.3% among 110,000;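 active = Z score or B-score, a plate-position-corrected score, falls beyond the plate's 99.7% confidence bounds, in either direction; inactive = both scores lie inside the 99.7% bounds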;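 note: scored against the spread of the other compound wells on the same plate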
# D1 mod confirm: D1 receptor (human) allosteric modulation, confirmed; shares compounds with D1 allo mod; HEK293 D1 CRE-luciferase, dopamine EC30 potentiation; active compounds read high; luminescence at 10 µM; hit rate 88% among 2,200; AID 642;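 active = luminescence in either of two replicates above the same-plate mean plus 3 SD of the low-dose dopamine control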
# D1 no dopamine: D1 (human) signaling in absence of dopamine | shares compounds with D1 allo mod | HEK293 D1 CRE-luciferase, luminescence, no dopamine; active compounds read high | luminescence at 10 µM | hit rate 0.8% among 1,900 | AID 646; in the data active = luminescence above about 3900
# Isoprot counter: alters isoproterenol CRE-luciferase response in HEK293 cells | shares compounds with D1 allo mod | HEK293 D1 CRE-luciferase, isoproterenol EC30 counter-screen | calls only at 10 µM | hit rate 63% among 2,200 | AID 647;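 active = luminescence in either replicate above plate mean of wells with a partly effective reference agonist dose plus 3 SD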;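 note: isoproterenol raises cAMP through native beta-adrenoceptor Gs so signal bypasses D1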
# * marks the source's active call; other numbers are inactive results; i = inactive; . = no result given; + = active, no number.
SMILES,Mac1 fbg inh,CD11b adhes enh,D1 allo mod,FAK blocker,PTK2B oligo ant,hDAT+cocaine,D1 mod confirm,D1 no dopamine,Isoprot counter
CCCn1c(=O)c2ccccc2n2c(SCc3nc4ccccc4s3)nnc12,-1.8,-4.8,6.69*,-2.4,-1.2,0.00614,7964*,1868,i
CCOC(=O)CSc1nc2sc3c(c2c(=O)n1C1CCCCC1)CCN(C)C3,.,.,.,4.1,0.91,-0.101,.,.,.
O=CN1Cc2[nH]c3ccccc3c2N(c2ccc(Cl)cc2)C1=O,-7.1,-2.4,8.98*,-2.7,0.81,-1.38,10080*,1192,i
Cn1c(Sc2nc3ccccc3n2C)nc2ccccc21,6.6,-6.6,0.378,4.5,0.09,-0.65,.,.,.
CCOC(=O)c1c(C)c(C(=O)Nc2ccc3c(c2)OCCO3)c(C)n1C,1.2,0.7,0.126,.,1.76,-0.0359,.,.,.
COc1ccc(C2=NOC(C(=O)Nc3cc(Br)ccc3O)C2)cc1OC (configuration not stated),.,.,38*,-6.1,1.02,-0.433,25996*,1720,+
COc1ccc(CCN(C)C(=O)CSc2nccn2C)cc1OC,-21.5,2.5,4.47*,1.5,0.52,-0.625,9340*,.,i
CCOC(=O)c1c(NC(=O)CSc2n[nH]c(N)n2)sc(CC)c1C,0.1,-4.0,7.94*,.,-2.49,-0.295,14984*,1740,+
CC(=O)C1=C(c2ccccc2)NC(=O)NC1c1ccccc1OCC(=O)NCc1ccccc1 (configuration not stated),-5.5,-0.6,.,0.4,-2.17,0.716,.,.,.
CCc1nc(N)c(C#N)c(-c2ccco2)c1C,.,.,.,.,-0.41,.,.,.,.
Cc1onc(-c2ccccc2)c1C(=O)Nc1ccc2c(c1)OCO2,-2.3,-3.7,4.99*,-1.8,0.56,0.446,11760*,1796,i
Cc1ccc(Cn2c(C(CO)Nc3nc(-c4ccc(F)cc4)cs3)nc3ccccc32)cc1 (configuration not stated),.,.,.,.,.,1.59,.,.,.
Cc1cc(-c2ccccc2)nc(N2CCC(C(=O)NCC3CCCCC3)CC2)n1,.,.,.,0.7,.,.,.,.,.
CCN1CCN(Cc2ccc(NC(=O)Nc3ccc(OC)cc3)cc2)CC1,-9.0,1.9,-0.841,.,.,0.626,.,.,.
C/C(=N\NC(=O)CN1CCN(Cc2ccc(C)cc2)CC1)c1ccncc1,-4.6,2.3,.,.,.,.,.,.,.
N#Cc1cc(Cl)c(N2CCOCC2)cc1C#N,1.6,-8.0,0.269,1.7,1.56,0.0234,.,.,.
CC1(C)CCN(Cc2ccccc2)C1CC#N (configuration not stated),-1.7,0.5,.,1.8,-0.94,-0.0152,.,.,.
O=C(Cn1cc2c(n1)CCCCC2)NCCCN1CCOCC1,-3.3,1.7,2.6*,.,.,-0.434,5840,1452,i
CCC(C)NC(=O)c1ccc(CS(=O)(=O)Cc2ccc(Cl)cc2)o1 (configuration not stated),-3.3,1.0,.,0.2,1.34,-0.998,.,.,.
Fc1ccc(-c2csc3nnc(SCc4cccnc4)n23)cc1,-3.9,-1.8,17.3*,-2.1,-0.23,0.93,26500*,1540,+
CNc1nc(OC)nc(N2CCOCC2)n1,-8.1,-3.5,6*,-0.9,-0.92,0.573,19816*,1956,+
Cn1c(N2CCCC2)nc2c1c(=O)n(Cc1ccc(Cl)cc1)c(=O)n2C,1.2,-4.3,8.97*,4.6,-0.99,0.501,17964*,1940,+
Cn1c(N2CCCC2)nc2c1c(=O)n(Cc1cccc(F)c1)c(=O)n2C,9.2,1.5,4.48*,1.9,0.44,1.22,11200*,1392,+
CCOC(=O)c1c(C2COc3ccccc3O2)csc1N (configuration not stated),0.7,2.3,9.85*,1.6,-0.46,0.465,11276*,1584,+
